# Experimental data taken from PubChem BioAssay (NCATS).
# “And” between values parts separate entries of the source, which are not always exact repeats. Identical values can stand only once. Inconclusive results are not listed. Some compounds were tested as several samples or in several runs, with calls that do not always agree. The source made the active and inactive calls. Calls follow the shape of the dose curve; as a rule, active = well fitted cell-killing curve with a large enough effect; inconclusive = small, poorly fitted or top-dose-only effect, or effect the other way; inactive = no such curve, though single readings can be large or run the other way.
# Assay: Viability qHTS for spleen associated tyrosine kinase inhibitor (SYKi) naive MV4-11 cells (AID 1963823); also: nearly all actives have a fitted effect of over 40% in size
# Conditions: MV4-11 AML viability, CellTiter-Glo luminescence, 72 h; series mostly up to 45 µM; viability (% of control): at the top concentration
# In short: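 Seeding of 500 SYKi-naive MV4-11 cells per well onto pre-dispensed compounds preceded a 72 hr incubation at 37 C. Luminescent CellTiter-Glo signal, read after 10 min at room temperature, reflected viable cells.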
# Potency is read from the fitted curve at half-maximal effect.
SMILES,Potency,viability (% of control)
COc1cc(Oc2ccnc3cc(OC)c(OC)cc23)ccc1NC(=O)NC(C)c1nccs1 (stereo not given),inactive and 7.42 µM (active),–
NS(=O)(=O)c1cc2c(cc1Cl)NC(C1CC3C=CC1C3)NS2(=O)=O (stereo not given),–,65.2% (inactive)
CN(C[C@@H]1COCCO1)S(=O)(=O)Nc1ccc2ccc3ncc(-c4cnn(C)c4)cc3c(=O)c2c1,0.296 µM (active),–
COc1ccc(Cl)c(Nc2ncnc3cc(OCC4CCN(C)CC4)c(OC)cc23)c1,5.25 µM (active),–
Oc1ccc(C2CCN(c3ccnc4ccccc34)CC2)cc1O,2.09 µM (active),–
CCCCCOc1ccccc1/C(=C\SC)n1ccnc1,11.9 µM (active),–
O=C(c1ccc(/C=C/c2n[nH]c3ccccc23)cc1)N1CCNCC1,0.058 µM (active),–
CCOC(=O)c1ccnc(CNCC(=O)N(CC)CCN(C)C)c1,–,77.7% (inactive)
CC(C)C(=O)OCC(=O)[C@@]12O[C@H](C3CCCCC3)O[C@@H]1C[C@H]1[C@@H]3CCC4=CC(=O)C=C[C@]4(C)[C@H]3[C@@H](O)C[C@@]12C,5.9 µM (active),–
C=C1CCC2[C@](C)(CO)C(O)CC[C@]2(C)C1C/C=C1/C(=O)OCC1O (stereo not given in full),3.32 µM (active),–
O=C(O)/C(S)=C/c1ccc(I)cc1,–,99.6% (inactive)
CNS(=O)(=O)c1ccc2c(c1)/C(=C/c1[nH]c3c(c1CCCN1CCN(C)CC1)CCCC3)C(=O)N2,0.186 µM (active),–
CCN1CCCC(OC(=O)C(c2ccccc2)c2ccccc2)C1 (stereo not given),–,60.1% (inactive)
O=C1NCCN1CCN1CCC(c2cn(-c3ccc(F)cc3)c3ccc(Cl)cc23)CC1,0.668 µM (active),–
C[C@@H](OC[C@@]1(c2ccccc2)CC[C@]2(CCC(=O)N2)CN1)c1cc(C(F)(F)F)cc(C(F)(F)F)c1,7.42 µM (active),–
Cn1c(=O)c(F)c(Nc2ccc(I)cc2F)c2c(=O)n(C[C@@H](O)CO)cnc21,0.0332 µM (active),–
O=C(/C=C/c1cccnc1)NCCCCC1CCN(C(=O)c2ccccc2)CC1,0.0053 µM (active),–
Cc1ccc(S(=O)(=O)NC(=O)NN2CCCCCC2)cc1,–,74.3% (inactive)
CCc1nc(C(N)=O)c(Nc2ccc(N3CCC(N4CCN(C)CC4)CC3)c(OC)c2)nc1NC1CCOCC1,9 nM (active) and 18.6 nM (active),–
CC(C(O)c1ccccc1)N(C)CCOC(c1ccccc1)c1ccccc1 (stereo not given),9.2 µM (active),–

SMILES,Potency,viability (% of control)
Oc1cccc(-c2c3nc(c(-c4cccc(O)c4)c4ccc([nH]4)c(-c4cccc(O)c4)c4nc(c(-c5cccc(O)c5)c5ccc2[nH]5)CC4)C=C3)c1,16.8 µM (active),–
CC(C)(C(=O)O)c1ccc(C(O)CCCN2CCC(C(O)(c3ccccc3)c3ccccc3)CC2)cc1 (stereo not given),inactive,–
CN(C)CCN1C(=O)c2cccc3cc(NC(N)=O)cc(c23)C1=O,4.17 µM (active),–
Clc1cc(Cl)cc(CNc2ncncc2-c2ccc3c(c2)OCO3)c1,20.6 µM (active),–
Cc1cc(OCCOCC[N+](C)(C)Cc2ccccc2)ccc1C(C)(C)CC(C)(C)C,3.35 µM (active),–
O=C(/C=C/c1cccc(S(=O)(=O)Nc2ccccc2)c1)NO,563 nM (active) and 417 nM (active),–
CSc1ccc(C(=O)/C=C/c2cc(C)c(OC(C)(C)C(=O)O)c(C)c2)cc1,3.03 µM (active),–
CN1C(C)(C)CCCC1(C)C,–,78.5% (inactive)
CC(C)n1nc(-c2ccc3oc(N)nc3c2)c2c(N)ncnc21,36.6 nM (active) and 29.5 nM (active),–
O=C(O)C[C@H](O)C[C@H](O)/C=C/c1c(C2CC2)nc2ccccc2c1-c1ccc(F)cc1,461 nM (active) and 525 nM (active),–
C=CC(=O)Nc1cccc(Nc2nc(Nc3ccc(NC4CN(CCF)C4)cc3OC)ncc2C(F)(F)F)c1,1.3 µM (active) and 662 nM (active),–
NNc1nnc(NN)c2ccccc12,–,72.7% (inactive)
Nc1nc(F)nc2c1ncn2C1OC(COP(=O)(O)O)C(O)C1O (stereo not given),10.5 µM (active),–
O=C(O)c1ccccc1NCCc1ccccc1,–,47% (inactive)
Cc1ccc2nc(NC(=O)CSc3nc4c(c(=O)n3-c3ccccc3)SCC4)sc2c1,–,64% (inactive)
C[C@@H](Nc1ncnc2[nH]c(-c3ccc(O)cc3)cc12)c1ccccc1,4.11 µM (active) and 7.42 µM (active),–
Cc1cccc(C)c1NC(=O)CN1CCN(CCCC(c2ccc(F)cc2)c2ccc(F)cc2)CC1,10.6 µM (active),–
Oc1cc(O)c2c(c1)O[C@H](c1ccc(O)c(O)c1)[C@H](O)C2,–,61.7% (inactive)
CC(COc1ccccc1)NC(C)C(O)c1ccc(O)cc1 (stereo not given),–,55.4% (inactive)
NC1(C(=O)N[C@@H](CCO)c2ccc(Cl)cc2)CCN(c2ncnc3[nH]ccc23)CC1,0.461 µM (active),–
